Active and inactive are the calls of the source. The calls were made as follows: active = hit-call score of the fitted dose curve at least 0.9, where 1 is the maximum; inactive = score below 0.9.
Tests used:
Conditions in all cases: mRNA level, 48 h; actives raise or lower the signal
CYP2C9 (gene 1559) = assay: LTEA_HepaRG_CYP2C9: Life Technologies and Expression Analysis (LTEA) Assay for CYP2C9 using HepaRG (AID 2283484)
How it was run: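 Differentiated human HepaRG cells in serum-free induction medium were exposed 48 h to chemicals in 8-point half-log series from 100 uM (0.5% DMSO), in duplicate. CYP2C9 mRNA was measured by qRT-PCR, normalized to ACTB/GAPDH/POLR2A, with bidirectional fitting versus DMSO.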

CYP2E1 (gene 1571) = assay: LTEA_HepaRG_CYP2E1: Life Technologies and Expression Analysis (LTEA) Assay for CYP2E1 using HepaRG (AID 2283485)
How it was run: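 HepaRG cells in serum-free induction medium exposed 48 h to test chemicals, 8 half-log concentrations up to 100 uM in 0.5% DMSO, duplicate. CYP2E1 mRNA by qRT-PCR, normalized to ACTB, GAPDH, POLR2A; bidirectional fit versus DMSO.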

CYP4A11 (gene 1579) = assay: LTEA_HepaRG_CYP4A11: Life Technologies and Expression Analysis (LTEA) Assay for CYP4A11 using HepaRG (AID 2283486)
How it was run: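 CYP4A11 transcript levels were quantified by TaqMan qRT-PCR after HepaRG human liver cells were treated for 48 hours with test chemicals (top 100 uM, half-log dilutions, 0.5% DMSO). Gain or loss of signal was fitted relative to DMSO.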

[1] = read-out: Cytochrome P450 3A4 (Homo sapiens) (UniProt P08684); assay: LTEA_HepaRG_CYP3A4: Life Technologies and Expression Analysis (LTEA) Assay for CYP3A4 using HepaRG (AID 2283487)
How it was run: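 CYP3A4 transcript measured by TaqMan qRT-PCR and normalized to three housekeeping genes after 48 h chemical exposure of human HepaRG cells. Top concentration 100 uM, half-log steps, 0.5% DMSO vehicle; gain or loss fitted against DMSO baseline.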

[2] = read-out: DNA damage-inducible transcript 3 (DDIT3), DDIT3 (gene 1649); assay: LTEA_HepaRG_DDIT3: Life Technologies and Expression Analysis (LTEA) Assay for DNA damage-inducible transcript 3 (DDIT3) using HepaRG (AID 2283488)
How it was run: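 Differentiated human HepaRG cells in serum-free induction medium were exposed in duplicate for 48 h to 8 concentrations (top 100 uM, half-log steps, 0.5% DMSO). DDIT3 mRNA measured by TaqMan qRT-PCR, normalized to ACTB/GAPDH/POLR2A; bidirectional fit versus DMSO.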

[3] = read-out: Early growth response protein 1 (EGR1) transcription factor, EGR1 (gene 1958); assay: LTEA_HepaRG_EGR1: Life Technologies and Expression Analysis (LTEA) Assay for Early growth response protein 1 (EGR1) transcription factor using HepaRG (AID 2283490)
How it was run: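 Differentiated HepaRG cells in serum-free induction medium exposed 48 hours, duplicate, to 8 half-log concentrations up to 100 uM in 0.5% DMSO. EGR1 mRNA measured by TaqMan qRT-PCR, normalized to ACTB, GAPDH, POLR2A; bidirectional fit versus DMSO.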

[4] = read-out: Ezrin (EZR), EZR (gene 7430); assay: LTEA_HepaRG_EZR: Life Technologies and Expression Analysis (LTEA) Assay for Ezrin (EZR) using HepaRG (AID 2283491)
How it was run: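 HepaRG, 48 h chemical exposure, 8-pt half-log series from 100 uM, 0.5% DMSO vehicle, duplicates. Read-out: EZR mRNA by TaqMan qRT-PCR (Fluidigm array), housekeeping-normalized; bidirectional curve fit vs DMSO baseline.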

[5] = read-out: Cytochrome P450 3A7 (Homo sapiens) (UniProt P24462); assay: LTEA_HepaRG_CYP3A7: Life Technologies and Expression Analysis (LTEA) Assay for CYP3A7 using HepaRG (AID 2283492)
How it was run: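 CYP3A7 transcript levels were read by TaqMan qRT-PCR on Fluidigm arrays after 48 h chemical exposure of human HepaRG cells, with housekeeping-gene normalisation. Eight half-log concentrations up to 100 uM in 0.5% DMSO were tested in duplicate.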

CYP3A5 (gene 1577) = assay: LTEA_HepaRG_CYP3A5: Life Technologies and Expression Analysis (LTEA) Assay for CYP3A5 using HepaRG (AID 2283493)
How it was run: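 Differentiated HepaRG cells in serum-free induction medium were dosed 48 h with test chemicals (8-point half-log series, top 100 uM, 0.5% DMSO, duplicate). CYP3A5 mRNA measured by qRT-PCR, normalized to ACTB, GAPDH, POLR2A; bidirectional fit versus DMSO.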

[6] = read-out: Fatty Acid-Binding Protein 1 (FABP1), FABP1 (gene 2168); assay: LTEA_HepaRG_FABP1: Life Technologies and Expression Analysis (LTEA) Assay for Fatty Acid-Binding Protein 1 (FABP1) using HepaRG (AID 2283494)
How it was run: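 Differentiated human HepaRG cells exposed 48 h in serum-free induction medium to eight half-log concentrations up to 100 uM (0.5% DMSO), duplicate. FABP1 mRNA by qRT-PCR, normalised to ACTB, GAPDH, POLR2A; bidirectional fitting against DMSO.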

[7] = read-out: Cytochrome P450 7A1 (Homo sapiens) (UniProt P22680); assay: LTEA_HepaRG_CYP7A1: Life Technologies and Expression Analysis (LTEA) Assay for Cytochrome P450 7A1 (CYP7A1) using HepaRG (AID 2283496)
How it was run: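 Gene expression endpoint in human HepaRG liver cells treated for 48 h with test chemicals (up to 100 uM, 0.5% DMSO). Values come from bidirectional concentration-response fitting versus DMSO.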

[8] = read-out: Glutathione S-Transferase (GSTA2), GSTA2 (gene 2939); assay: LTEA_HepaRG_GSTA2: Life Technologies and Expression Analysis (LTEA) Assay for Glutathione S-Transferase (GSTA2) using HepaRG (AID 2283497)
How it was run: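 Differentiated human HepaRG cells were exposed in duplicate for 48 h in serum-free induction medium, 8 points from 100 uM top in half-log steps, 0.5% DMSO. GSTA2 mRNA was measured by TaqMan qRT-PCR, normalized to ACTB, GAPDH and POLR2A; bidirectional fit versus DMSO.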

[9] = read-out: Glutamate-cysteine ligase catalytic (GCLC), GCLC (gene 2729); assay: LTEA_HepaRG_GCLC: Life Technologies and Expression Analysis (LTEA) Assay for Glutamate-cysteine ligase catalytic (GCLC) using HepaRG (AID 2283498)
How it was run: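 Differentiated HepaRG cells exposed 48 h in serum-free induction medium, eight-point half-log series topping at 100 uM in 0.5% DMSO, duplicates. GCLC mRNA by qRT-PCR normalized to ACTB, GAPDH and POLR2A, fitted bidirectionally versus DMSO.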

[10] = read-out: growth arrest and DNA damage 45 (GADD45G), GADD45G (gene 10912); assay: LTEA_HepaRG_GADD45G: Life Technologies and Expression Analysis (LTEA) Assay for growth arrest and DNA damage 45 (GADD45G) using HepaRG (AID 2283499)
How it was run: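 HepaRG, 48 h exposure, top 100 uM, half-log 8-point series, 0.5% DMSO vehicle, duplicates. Readout: GADD45G transcript by qRT-PCR (Fluidigm array), housekeeping-normalised (ACTB/GAPDH/POLR2A). Bidirectional curve fit vs DMSO baseline.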

[11] = read-out: Glutamate-cysteine ligase regulatory (GCLM), GCLM (gene 2730); assay: LTEA_HepaRG_GCLM: Life Technologies and Expression Analysis (LTEA) Assay for Glutamate-cysteine ligase regulatory (GCLM) using HepaRG (AID 2283500)
How it was run: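 Differentiated human HepaRG cells exposed 48 h in serum-free induction medium to 8-point half-log concentrations (top 100 uM, 0.5% DMSO), in duplicate. GCLM mRNA quantified by qRT-PCR, normalized to ACTB, GAPDH, POLR2A; bidirectional fitting versus DMSO.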

[12] = read-out: Glutathione S-transferase M3 (GSTM3), GSTM3 (gene 2947); assay: LTEA_HepaRG_GSTM3: Life Technologies and Expression Analysis (LTEA) Assay for Glutathione S-transferase M3 (GSTM3) using HepaRG (AID 2283501)
How it was run: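 qRT-PCR read-out of GSTM3 transcript, normalized to three housekeeping genes, from human HepaRG cells after 48 h chemical exposure. Eight-point half-log series, top 100 uM, 0.5% DMSO vehicle; gain or loss fitted relative to DMSO baseline.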

[13] = read-out: Heat shock 70 kDa protein 1 (HSPA1A), gene 3303; assay: LTEA_HepaRG_HSPA1A: Life Technologies and Expression Analysis (LTEA) Assay for Heat shock 70 kDa protein 1 (HSPA1A) using HepaRG (AID 2283502)
How it was run: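 Differentiated human HepaRG cells in serum-free induction medium were exposed in duplicate for 48 h to eight concentrations (top 100 uM, half-log steps, 0.5% DMSO). HSPA1A mRNA was quantified by qRT-PCR, normalized to ACTB, GAPDH and POLR2A, and fitted bidirectionally against DMSO.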

[14] = read-out: Hypoxia-inducible factor 1-alpha (Homo sapiens) (UniProt Q16665); assay: LTEA_HepaRG_HIF1A: Life Technologies and Expression Analysis (LTEA) Assay for Hypoxia-inducible factor 1 (HIF1A) Trancription factor using HepaRG (AID 2283503)
How it was run: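 HepaRG, 48 h exposure, 8-pt half-log series from 100 uM, 0.5% DMSO vehicle, duplicates. Readout: HIF1A transcript by qRT-PCR (Fluidigm array), housekeeping-normalised. Bidirectional curve fit vs DMSO baseline.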

[15] = read-out: Cytochrome P450 4A22 (Homo sapiens) (UniProt Q5TCH4); assay: LTEA_HepaRG_CYP4A22: Life Technologies and Expression Analysis (LTEA) Assay for Cytochrome P450 4A22 (CYP4A22) using HepaRG (AID 2283495)
How it was run: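 HepaRG, 48 h post-plating -> serum-free induction medium; dosed 48 h, duplicate, 8 conc. (100 uM top, half-log), 0.5% DMSO. Readout: CYP4A22 mRNA by qRT-PCR, ACTB/GAPDH/POLR2A normalization; gain/loss fit relative to DMSO.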

[16] = read-out: Pro-epidermal growth factor (Homo sapiens) (UniProt P01133); assay: LTEA_HepaRG_EGF: Life Technologies and Expression Analysis (LTEA) Assay for Epidermal growth factor (EGF) using HepaRG (AID 2283489)
How it was run: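 qRT-PCR readout of EGF transcript after 48 h chemical exposure of HepaRG cells; eight concentrations from 100 uM down in half-log steps, duplicate wells, 0.5% DMSO vehicle. Bidirectional curve fitting against DMSO baseline.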

Measured: AC50

Sequence of Cytochrome P450 3A7 (Homo sapiens) (P24462 whole entry, looked up): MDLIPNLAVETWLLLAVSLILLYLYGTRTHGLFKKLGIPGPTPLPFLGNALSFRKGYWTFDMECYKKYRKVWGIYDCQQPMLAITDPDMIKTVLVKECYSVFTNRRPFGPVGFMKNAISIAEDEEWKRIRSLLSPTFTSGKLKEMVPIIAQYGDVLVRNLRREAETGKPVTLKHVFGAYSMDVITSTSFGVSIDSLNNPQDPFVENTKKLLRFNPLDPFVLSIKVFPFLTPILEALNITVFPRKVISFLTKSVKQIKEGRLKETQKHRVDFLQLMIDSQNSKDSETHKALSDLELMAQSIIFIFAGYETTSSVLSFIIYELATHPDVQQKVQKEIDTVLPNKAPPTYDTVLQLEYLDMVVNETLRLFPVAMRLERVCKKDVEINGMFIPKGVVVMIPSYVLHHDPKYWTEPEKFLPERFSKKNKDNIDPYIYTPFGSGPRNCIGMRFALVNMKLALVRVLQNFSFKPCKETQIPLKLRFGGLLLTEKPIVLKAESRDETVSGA
Sequence of Hypoxia-inducible factor 1-alpha (Homo sapiens) (Q16665 whole entry, looked up): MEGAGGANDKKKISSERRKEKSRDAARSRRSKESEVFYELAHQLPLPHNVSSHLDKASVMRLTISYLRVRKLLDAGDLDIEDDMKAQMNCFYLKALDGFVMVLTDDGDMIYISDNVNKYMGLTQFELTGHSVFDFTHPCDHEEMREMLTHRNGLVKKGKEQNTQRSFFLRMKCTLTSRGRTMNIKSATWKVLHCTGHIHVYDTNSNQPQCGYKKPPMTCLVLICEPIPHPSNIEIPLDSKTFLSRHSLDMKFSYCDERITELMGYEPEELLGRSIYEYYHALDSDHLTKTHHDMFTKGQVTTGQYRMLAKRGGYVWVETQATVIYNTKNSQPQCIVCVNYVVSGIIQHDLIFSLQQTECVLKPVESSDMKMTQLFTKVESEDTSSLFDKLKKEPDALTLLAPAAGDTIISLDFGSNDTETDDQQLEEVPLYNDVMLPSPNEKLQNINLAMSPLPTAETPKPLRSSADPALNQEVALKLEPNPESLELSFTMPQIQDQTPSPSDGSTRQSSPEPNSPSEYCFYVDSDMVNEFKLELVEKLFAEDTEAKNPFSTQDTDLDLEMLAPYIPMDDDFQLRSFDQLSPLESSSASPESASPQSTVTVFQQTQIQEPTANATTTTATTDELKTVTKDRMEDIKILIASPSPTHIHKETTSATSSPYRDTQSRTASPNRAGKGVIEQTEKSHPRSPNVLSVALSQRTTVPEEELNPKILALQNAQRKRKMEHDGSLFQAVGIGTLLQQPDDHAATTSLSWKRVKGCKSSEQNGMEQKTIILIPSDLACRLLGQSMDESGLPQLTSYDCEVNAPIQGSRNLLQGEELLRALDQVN
Sequence of Cytochrome P450 3A4 (Homo sapiens) (P08684 whole entry, looked up): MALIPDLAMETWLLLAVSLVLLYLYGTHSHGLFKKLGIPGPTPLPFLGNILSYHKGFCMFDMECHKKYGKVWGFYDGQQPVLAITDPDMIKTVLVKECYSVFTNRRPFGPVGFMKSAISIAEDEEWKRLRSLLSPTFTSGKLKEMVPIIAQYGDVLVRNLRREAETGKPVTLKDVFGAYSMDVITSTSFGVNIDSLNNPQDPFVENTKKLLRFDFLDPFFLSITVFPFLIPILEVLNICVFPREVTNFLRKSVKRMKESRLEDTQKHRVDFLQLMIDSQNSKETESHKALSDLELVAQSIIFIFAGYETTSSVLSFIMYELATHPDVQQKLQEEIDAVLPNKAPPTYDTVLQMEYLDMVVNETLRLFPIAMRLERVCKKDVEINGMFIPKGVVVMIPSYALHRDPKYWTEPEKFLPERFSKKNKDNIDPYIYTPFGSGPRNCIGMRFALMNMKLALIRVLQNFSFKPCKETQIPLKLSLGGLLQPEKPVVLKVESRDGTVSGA

CON=C(C(=O)OC)c1ccccc1CON=C(C)c1cccc(C(F)(F)F)c1
active: CYP2E1 (gene 1571) 25.4 µM | [1] 13.1 µM | [5] 19.5 µM | CYP3A5 (gene 1577) 50 µM
not listed: [15] | [16]
inactive: all other assays above

Nc1nc(N)nc(NC2CC2)n1
not listed: [15] | [16]
inactive: all other assays above

CN1COCN(Cc2cnc(Cl)s2)C1=N[N+](=O)[O-]
active: [1] 38.8 µM
not listed: [16]
inactive: all other assays above

CCC(=NOC/C=C/Cl)C1=C(O)CC(C2CCOCC2)CC1=O (stereo not drawn)
not listed: [16]
inactive: all other assays above

CCOP(=O)(NC(C)C)Oc1ccc(SC)c(C)c1 (stereo not drawn)
active: CYP2E1 (gene 1571) 34.3 µM | CYP4A11 (gene 1579) 22.4 µM | [6] 23.8 µM | [15] 19.5 µM | [7] 3.62 µM
not listed: [1]
inactive: all other assays above

Source: PubChem BioAssay (EPA / NIEHS)
